Measured values taken from publication PMC4336329 (PLoS ONE, 2015).
Among all 310,000 compounds or so, about 14,000 (4.5%) showed an effect of 50% or more. Effects have a minus sign here. This is one part of a sample in which strong results are shown more often than they occur.

What follows are molecules tested against human ether-à-go-go-related gene (hERG) potassium channel (human, UniProt Q12809) (assay: primary screen, population patch clamp on CHO cells stably expressing hERG; higher = less effect of the substance).
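Further: peak tail current of the secondary pulse compared with the same well before compound.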

Chain of human ether-à-go-go-related gene (hERG) potassium channel (Q12809 whole entry, looked up): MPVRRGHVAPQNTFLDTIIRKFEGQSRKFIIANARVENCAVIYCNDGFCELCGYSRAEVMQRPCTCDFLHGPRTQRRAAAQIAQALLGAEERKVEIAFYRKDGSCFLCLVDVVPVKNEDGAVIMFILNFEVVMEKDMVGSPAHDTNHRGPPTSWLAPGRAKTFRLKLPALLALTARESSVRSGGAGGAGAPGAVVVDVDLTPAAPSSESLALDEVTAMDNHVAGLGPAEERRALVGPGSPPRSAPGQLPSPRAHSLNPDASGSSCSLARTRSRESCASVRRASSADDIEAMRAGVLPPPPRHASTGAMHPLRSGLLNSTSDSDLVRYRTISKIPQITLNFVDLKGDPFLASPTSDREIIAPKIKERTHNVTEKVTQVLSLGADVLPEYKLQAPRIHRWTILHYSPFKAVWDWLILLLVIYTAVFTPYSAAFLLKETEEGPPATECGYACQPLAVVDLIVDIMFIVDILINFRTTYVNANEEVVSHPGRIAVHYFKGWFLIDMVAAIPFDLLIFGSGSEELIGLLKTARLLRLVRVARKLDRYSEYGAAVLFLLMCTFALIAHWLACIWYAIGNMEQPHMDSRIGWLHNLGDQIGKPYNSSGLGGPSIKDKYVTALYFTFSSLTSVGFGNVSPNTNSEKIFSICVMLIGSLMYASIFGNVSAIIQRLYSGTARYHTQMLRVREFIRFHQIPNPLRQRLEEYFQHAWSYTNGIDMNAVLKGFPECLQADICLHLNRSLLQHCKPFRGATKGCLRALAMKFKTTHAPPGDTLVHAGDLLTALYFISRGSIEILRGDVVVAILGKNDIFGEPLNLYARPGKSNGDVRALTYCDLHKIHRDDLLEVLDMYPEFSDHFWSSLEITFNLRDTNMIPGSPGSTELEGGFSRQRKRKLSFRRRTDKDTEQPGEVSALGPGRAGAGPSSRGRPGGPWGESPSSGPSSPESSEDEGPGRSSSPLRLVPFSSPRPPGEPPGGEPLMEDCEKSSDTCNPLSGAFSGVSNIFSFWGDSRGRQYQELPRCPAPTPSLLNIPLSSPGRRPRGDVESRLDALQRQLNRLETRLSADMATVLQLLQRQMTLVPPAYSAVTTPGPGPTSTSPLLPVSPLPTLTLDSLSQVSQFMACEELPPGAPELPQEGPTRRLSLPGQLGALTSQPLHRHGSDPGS

Row | Compound | hERG current change (%, negative = inhibition) at 10uM [%]
1 | Cc1cccc(C)c1NC(=O)CSc1nnc(C)c(=O)[nH]1 | 15.1
2 | CSCC[C@H](NC(=O)OC(C)(C)C)c1nnc(SCc2ccc(F)cc2)o1 | -46.2
3 | O=C(CCC(=O)N1CCN(S(=O)(=O)c2ccccc2)CC1)NC1CCCc2ccccc21 (stereo not shown) | -13.5
4 | COC(=O)c1ccc(C(=O)OC)c(NC(=S)N2CCN(c3ccccc3)CC2)c1 | -19.1
5 | O=C(O)c1ccccc1NC(=O)N1C[C@H]2C[C@@H](C1)c1cccc(=O)n1C2 | 3.86
6 | COc1ccc(CCN2CCCC(CN(C)C(=O)c3ccoc3)C2)cc1 (stereo not shown) | -72.9
7 | O=C1c2ccccc2C(=O)N1CCc1nc2ccccc2c(=O)n1CCCn1ccnc1 | -62.5
8 | O=C(NCCc1c[nH]c2ccccc12)/C(=C\c1cccnc1)NC(=O)c1cccs1 | -17
9 | CC12CCC(=O)N1C(C(=O)Nc1ccc(F)cc1)CS2 (stereo not shown) | 12.4
10 | Cc1cc(C(=O)NN=C2CCCCCCC2)c2ccccc2n1 | 5.42
11 | COc1ccccc1NC(=O)N(CCN(C)C)Cc1cc2cc(C)ccc2[nH]c1=O | -50.2
12 | Cc1nn(C)c(C)c1S(=O)(=O)N(CC(=O)NCCN1CCOCC1)c1ccc(C(C)C)cc1 | -2.41
13 | CCOC(=O)c1cc(C#N)c(N2CCNCC2)nc1C(F)(F)F | -12.3
14 | CCN(CC)CCC(c1ccc(N(C)C)cc1)c1c(O)cc(OC)cc1OC (stereo not shown) | -0.431
15 | CCN1CCN(c2ccc(NC(=O)c3ccccc3F)cc2Cl)CC1 | -70.1
16 | O=c1[nH]c2ccccc2cc1CN(c1ccccc1)S(=O)(=O)c1ccccc1 | 0.56
17 | COc1ccccc1-n1cnnc1SCc1csc(-c2ccccc2)n1 | -20.9
18 | CC(C)c1nc(=S)n(-c2ccccc2)[nH]1 | 17.5
19 | CN1OC(Cn2cc(C#N)c(=O)n(C)c2=O)CC1c1ccccc1 (stereo not shown) | 12.5
20 | CCCCCc1cc(=O)oc2c(C(CCN3CCCC3)c3cc(OC)c(OC)c(OC)c3)c(OC)cc(OC)c12 (stereo not shown) | -65.6
21 | Cc1ccc(S(=O)(=O)NCc2ccccc2)cc1C(=O)N(C)CC(=O)Nc1c(Cl)cccc1Cl | -30.4
22 | CCOC(=O)c1ccc[n+](CC(=O)Nc2ccccc2OC(F)F)c1.[Cl-] | 4.85

Row | Compound | hERG current change (%, negative = inhibition) at 10uM [%]
23 | CCN(CC)CCN1C(=O)C(=O)/C(=C(/O)c2c(C)[nH]c(C(=O)OC)c2C)C1c1ccccc1OC (stereo not shown) | 20.8
24 | Cc1ccc2oc(=O)c3cc(C(=O)N4CCN(C(=O)c5ccco5)CC4)sc3c2c1 | -21.5
25 | Cc1cc(C[n+]2ccsc2N)c2ncccc2c1.[Br-] | -48.2
26 | O=S(=O)(NCc1cccnc1)c1ccc2c(c1)OCCO2 | 0.45
27 | CCOC(=O)C1(Cc2cccc(OC)c2)CCN(Cc2ccc(OC)c(OC)c2)CC1 | -68.8
28 | O=C(COc1ccc(Cl)cc1)NCc1n[nH]c(=O)c2ccccc12 | -13
29 | CCOC(=O)c1cnc(Nc2nc3ccccc3o2)nc1CSc1nnc(C)s1 | -5.06
30 | CCOC(=O)CSc1nc2sc3c(c2c(=O)n1-c1ccc(OCC)cc1)CCN(C)C3 | -53.9
31 | COc1cnc(-c2ccccc2)nc1Oc1ccccc1C | -4.2
32 | Cc1sc2ncnc(N3CCC(C(=O)N(C)CC(=O)Nc4ccccc4Br)CC3)c2c1C | -65.8
33 | COc1ccc(CCNC(=O)Cn2nnc3ccccc3c2=O)cc1 | 9.17
34 | CCOc1ccccc1OCCCC(=O)NNC(=O)c1nn(C)c(=O)c2ccccc12 | -20.3
35 | Oc1ccc(CNCC2COc3ccccc3O2)cc1 (stereo not shown) | 4.89
36 | CCCOC(=O)c1ccc(Cl)c(NC(=O)c2ccc(-c3ccccc3)cc2)c1 | -5.63
37 | CCOC(=O)NC1(C(F)(F)F)NC(=O)N(C2CCCCC2)C1=O (stereo not shown) | -3.7
38 | CC(C)c1nc2c(s1)CCc1onc(-c3cccc([N+](=O)[O-])c3)c1-2 | 16.4
39 | O=C(c1ccc([N+](=O)[O-])cc1)N1CCN(C(=O)C2CCCCC2)CC1 | -28.5
40 | COc1ccc2c(C(=O)c3ccc(Cl)cc3)n(CCCC(N)=O)[n+]([O-])c2c1 | -55.5
41 | C=CCc1ccccc1OCC(O)CN(CC)CC.Cl (stereo not shown) | -30.5
42 | C/C(=N\NC(=O)C(C)Nc1cccc(Cl)c1)c1ccc([N+](=O)[O-])cc1 (stereo not shown) | -50.5
43 | CCc1nnc(SCC(=O)Nc2ccccc2)n1CC1CCCO1 (stereo not shown) | 2.61
